Values joined by “and” are separate entries in the source; they are usually repeats but may differ in a detail not shown here. Identical values can stand only once. The campaign covered roughly 5,500 compounds. About 2,000 (36%) were called active. About 18% were inconclusive and are not listed. Rule as the data show it: active = normalized growth mostly below about 0.91 (no sharp cut-off); inconclusive = no clear call, values can overlap the other calls; inactive = mostly above about 0.92. The list shows a part of the results.
Test: chemical genetic growth profiling, strain panel (AID 1159580);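 also: tested at 20 µM; growth read once vehicle control cultures reached saturation at 30 °C; 1 = growth at the plate median or of vehicle wells; lower values mean less growth of the strain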
Settings: S. cerevisiae deletion strains, growth OD

Measured: normalized growth

O=C(O)/C=C/c1ccc(O)c(O)c1
inactive: locus YAL021C, strain ccr4, active compounds read low 0.981 | locus YAL026C, strain drs2, active compounds read low 1 | locus YAL030W, strain snc1, active compounds read low 1 | locus YAL040C, strain CLN3, active compounds read low 1.02 | locus YBL061C, strain skt5, active compounds read low 0.996 | locus YBR009C, strain hhf1, active compounds read low 0.995 | locus YBR021W, strain FUR4, active compounds read low 1.01 | locus YBR023C, strain chs3, active compounds read low 1 | locus YBR171W, strain sec66, active compounds read low 1 | locus YBR229C, strain ROT2, active compounds read low 1.01 | locus YBR231C, strain swc5, active compounds read low 1 | locus YBR279W, strain paf1, active compounds read low 0.995 | locus YCL011C, strain gbp2, active compounds read low 1.01 | locus YCL016C, strain dcc1, active compounds read low 1 | locus YCL029C, strain bik1, active compounds read low 1.01 | locus YCL061C, strain MRC1 (second series), active compounds read low 1.01 | locus YCL061C, strain MRC1, active compounds read low 1 | locus YCL069W, strain vba3, active compounds read low 1 | locus YCR088W, strain abp1, active compounds read low 1 | locus YDL005C, strain med2, active compounds read low 1 | locus YDL035C, strain GPR1, active compounds read low 1.02 | locus YDL040C, strain nat1, active compounds read low 1 | locus YDL074C, strain BRE1, active compounds read low 1.05 | locus YDL101C, strain DUN1, active compounds read low 1.01 | locus YDL134C, strain PPH21, active compounds read low 1 | locus YDL185W, strain tfp1, active compounds read low 1 | locus YDL192W, strain arf1, active compounds read low 1 | locus YDR001C, strain nth1, active compounds read low 1 | locus YDR069C, strain doa4, active compounds read low 1.01 | locus YDR101C, strain arx1, active compounds read low 1 | locus YDR137W, strain rgp1, active compounds read low 0.998 | locus YDR150W, strain NUM1, active compounds read low 1.01 | locus YDR159W, strain sac3, active compounds read low 1 | locus YDR162C, strain NBP2, active compounds read low 1 | locus YDR195W, strain ref2 0.977 | locus YDR297W, strain sur2, active compounds read low 1.01 | locus YDR318W, strain mcm21, active compounds read low 1 | locus YDR334W, strain swr1, active compounds read low 0.993 | locus YDR335W, strain msn5, active compounds read low 0.99 | locus YDR388W, active compounds read low 1.01 | locus YDR392W, strain spt3, active compounds read low 1.03 | locus YDR502C, strain sam2, active compounds read low 0.996 | locus YEL003W, strain gim4, active compounds read low 1.01 | locus YEL037C, strain rad23, active compounds read low 0.991 | locus YEL061C, strain CIN8 (second series), active compounds read low 1 | locus YEL061C, strain CIN8, active compounds read low 1.01 | locus YER002W, strain NOP16, active compounds read low 1.02 | locus YER015W, strain faa2, active compounds read low 1 | locus YER016W, strain bim1, active compounds read low 1.01 | locus YER110C, active compounds read low 1.02 | locus YER111C, strain swi4, active compounds read low 0.981 | locus YER155C, strain BEM2 (second series), active compounds read low 1.03 | locus YER155C, strain BEM2, active compounds read low 1 | locus YER167W, strain BCK2, active compounds read low 1.02 | locus YFR010W, strain ubp6, active compounds read low 1 | locus YGL078C, strain dbp3, active compounds read low 0.997 | locus YGL086W, strain mad1, active compounds read low 1.03 | locus YGL167C, strain pmr1, active compounds read low 1 | locus YGL173C, strain kem1, active compounds read low 1 | locus YGL227W, strain vid30, active compounds read low 1.01 | locus YGL240W, strain doc1, active compounds read low 1 | locus YGL248W, strain PDE1, active compounds read low 0.999 | locus YGL253W, strain hxk2, active compounds read low 1 | locus YGR078C, strain PAC10, active compounds read low 1 | locus YGR135W, strain pre9, active compounds read low 1.01 | locus YGR229C, strain SMI1, active compounds read low 1.01 and 1.04 | locus YGR252W, strain gcn5, active compounds read low 0.981 | locus YHR013C, strain ard1, active compounds read low 0.993 | locus YHR027C, strain rpn1, active compounds read low 0.992 | locus YHR030C, strain SLT2, active compounds read low 1.01 | locus YHR079C, strain IRE1 (second series), active compounds read low 1.03 | locus YHR079C, strain IRE1, active compounds read low 0.993 | locus YHR094C, strain hxt1, active compounds read low 1.01 | locus YHR129C, strain ARP1, active compounds read low 1.02 | locus YHR142W, strain chs7, active compounds read low 1.01 | locus YHR200W, strain rpn10, active compounds read low 1.03 | locus YIL066C, strain RNR3, active compounds read low 1.01 | locus YIL073C, strain SPO22, active compounds read low 1.04 | locus YIL125W, strain kgd1, active compounds read low 1.01 | locus YIR030C, strain dcg1, active compounds read low 1 | locus YJL092W, strain hpr5, active compounds read low 1 | locus YJL095W, strain BCK1 (second series), active compounds read low 0.994 | locus YJL095W, strain BCK1, active compounds read low 0.996 and 1.01 | locus YJL115W, strain asf1, active compounds read low 0.991 | locus YJL129C, strain trk1, active compounds read low 1 | locus YJL134W, strain LCB3, active compounds read low 1.01 | locus YJL154C, strain vps35, active compounds read low 0.999 | locus YJL164C, strain tpk1, active compounds read low 1.01 | locus YJL166W, strain qcr8, active compounds read low 1 | locus YJL168C, strain set2, active compounds read low 1 | locus YJL187C, strain SWE1 (second series), active compounds read low 1 | locus YJL187C, strain SWE1, active compounds read low 0.998
